Bioassay records deposited in PubChem BioAssay by several laboratories.
PostGolgi ctrl = yeast control strain growth, post-Golgi counter-screen. efflux-deficient yeast background strain, growth absorbance A615, 16 h. hit rate 5% among 98,000. AID 738. inhibition, % at 10 µM
CYP2C9 inh = inhibitors of human CYP2C9; CYP2C9 Supersomes, luciferin-H conversion, luminescence; hit rate 20% among 96,000; inhibition, % at 5 µM; P11712;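 active = blocking of liver enzyme CYP2C9 beyond about 50% at 5 µM, limit read from the data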
CYP2C19 inh = human CYP2C19 inhibition; P33261; CYP2C19 Supersomes, luciferin-H EGE luminescence, 30 min; inhibition, % at 5 µM; hit rate 21% among 96,000;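 active = CYP2C19 inhibition above a set limit at 5 µM in the primary screen, cut at about 50% in these data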;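 note: plate controls were negative control wells for no effect and 2.5 mM tranylcypromine positive control for full effect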
Target sequence (P33261 whole entry, looked up): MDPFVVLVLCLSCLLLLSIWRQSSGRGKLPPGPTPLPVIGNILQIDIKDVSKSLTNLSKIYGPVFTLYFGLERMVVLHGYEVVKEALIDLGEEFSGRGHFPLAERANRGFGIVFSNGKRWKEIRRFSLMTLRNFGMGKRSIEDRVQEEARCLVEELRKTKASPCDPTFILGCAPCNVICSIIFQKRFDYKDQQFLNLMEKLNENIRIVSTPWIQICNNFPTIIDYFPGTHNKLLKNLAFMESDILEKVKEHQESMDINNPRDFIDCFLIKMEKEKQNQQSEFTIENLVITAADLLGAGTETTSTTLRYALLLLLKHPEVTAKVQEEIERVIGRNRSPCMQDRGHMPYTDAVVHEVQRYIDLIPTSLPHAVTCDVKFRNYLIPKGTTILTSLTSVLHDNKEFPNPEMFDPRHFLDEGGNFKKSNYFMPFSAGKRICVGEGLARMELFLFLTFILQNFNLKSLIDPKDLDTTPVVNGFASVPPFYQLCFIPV
PostGolgi yeast = growth inhibition of a yeast mutant, post-Golgi transport screen; AID 739; hit rate 0.9% among 98,000; inhibition, % at 10 µM; post-Golgi transport phenotypic cell assay;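 note: yeast cells grown in 1536-well plates; yeast grown about 18 h at 30C before absorbance read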
CYP2C9 activ = activators of human CYP2C9. P11712. recombinant CYP2C9, luciferin-H conversion, luminescence; active compounds read high; factor 1 = untreated enzyme, 0 = blocked. activation factor at 5 µM. hit rate 1.4% among 96,000. AID 1024;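 active = activation factor of 2 or more for CYP2C9 at a 5 µM dose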;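 note: 0 = sulfaphenazole-blocked wells and 1 = vehicle-only wells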
CYP2C19 act = cytochrome P450 2C19 (human) activation. P33261. recombinant CYP2C19, luciferin-H EGE luminescence; active compounds read high; 0 = fully inhibited enzyme, 1 = untreated enzyme. activation factor at 5 µM. 96,000 tested, under 10 active;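 active = activation factor of at least 2 at 5 µM in the primary screen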;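 note: 0 = wells with 2.5 mM tranylcypromine and 1 = vehicle-only wells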
An asterisk follows results filed as active; / = not tested or not shown. Most compounds without a hit are left out; they make up all but 32% or so of the library. Cut-off read from the data, not from the text of the source, unless noted: active = inhibition above about 30%; inactive = the rest.

SMILES	PostGolgi ctrl	CYP2C9 inh	CYP2C19 inh	PostGolgi yeast	CYP2C9 activ	CYP2C19 act
CC1CCCN(C(=O)CSc2cnc3ccccc3n2)C1 (configuration not stated)	15	11	50*	3	0.9	0.5
CCOC(=O)c1cc(OC(=O)c2ccccc2Br)n(-c2ccccc2)n1	-2	-9	-10	0	1.1	1.1
COc1cccc(CNc2nc3ccccc3n2CCN2CCCCC2)c1	6	52*	50	20	0.5	0.5
CCC(=O)Nc1cccc(NC(=O)CSc2nnnn2Cc2ccccc2)c1	10	53*	44	-15	0.5	0.6
O=C(c1nn(Cc2ccccc2)c(=O)c2ccccc12)N1CCN(C/C=C/c2ccccc2)CC1	6	82*	41	-1	0.2	0.6
Cc1cccnc1Nc1nc(-c2ccc(O)c(O)c2)cs1	83*	76*	66*	-1	0.2	0.3
COc1cc(C(=O)N2CCN(c3ncnc4sc(C)c(C)c34)CC2)cc(OC)c1OC	6	70*	73*	1	0.3	0.3
CCN1c2ccccc2NC2C1C(C(C)=O)C(=O)N2c1ccc(Cl)cc1 (configuration not stated)	15	79*	92*	0	0.2	0.1
Cc1ccc(C(=O)NNC(=O)Cc2ccccc2)cc1	19	12	23	-4	0.9	0.8
COC(=O)c1ccc(CSc2nnc(Nc3ccccc3OC)s2)o1	4	-58	50	-2	1.6	0.5
CN(CC(O)CN)CC(O)CN1CCCCC1 (configuration not stated)	-2	-5	-14	1	1.1	1.1
O=C1c2ccccc2S(=O)(=O)N1Cc1nc2ccccc2s1	25	40	86*	1	0.6	0.1
COCC(C)n1c(C)cc(C(=O)CSc2nnc(Nc3ccccc3F)s2)c1C (configuration not stated)	11	44	70*	-6	0.6	0.3
O=C(NCc1cccnc1)c1ccc(S(=O)(=O)N2CCOCC2)cc1	0	-1	5	6	1	0.9
CCOc1ccc(NC(=O)c2nnn(CC(=O)Nc3ccccc3OCC)c2N)cc1	4	22	13	-3	0.8	0.9
COc1ccc2c(c1)c1ccccc1n2C	4	-17	10	-2	1.2	0.9
COC(=O)COc1ccc(S(=O)(=O)NCCC2=CCCCC2)cc1	3	69*	95*	-8	0.3	0
Cc1cc(O)c(/C=N/Nc2ccccc2Cl)c(=O)o1	0	27	30	-1	0.7	0.7
NS(=O)(=O)c1ccc(CCNC2CC(=O)N(CCc3ccccc3)C2=O)cc1 (configuration not stated)	4	-15	-12	14	1.2	1.1
CCCc1ccc(Oc2c(-c3ccc(O)c(C)c3O)n[nH]c2C)cc1	65*	98*	100*	80*	0	0
COc1ccc(CNC(=O)CN(Cc2ccc(C)cc2)S(=O)(=O)c2ccc(Cl)cc2)cc1	5	26	32	3	0.7	0.7
COc1ccc(S(=O)(=O)NCCN2CCOCC2)c2ccccc12	11	-64	92*	22	1.6	0.1
CC(C)OCCCn1c(=NC(=O)c2ccncc2)c(C#N)cc2c(=O)n3ccccc3nc21	2	74*	80*	0	0.3	0.2
Cc1cccc(C)c1NC(=O)CS(=O)CC(=O)NC1CCCc2ccccc21 (configuration not stated)	5	/	/	2	/	/
COC(=O)c1cc(Br)c(=O)n(-c2ccc(C(C)=O)cc2)c1	/	25	34	/	0.8	0.7
SMILES	PostGolgi ctrl	CYP2C9 inh	CYP2C19 inh	PostGolgi yeast	CYP2C9 activ	CYP2C19 act
CCN1CCN(C(c2ccccn2)c2c(NC(=O)c3ccccc3)sc(C)c2C)CC1 (configuration not stated)	12	8	-2	5	0.9	1
CCOc1ccc(-c2nnc(SCc3nc4ccccc4[nH]3)n2N)cc1	7	13	21	-2	0.9	0.8
CCN1C/C(=C\c2cccc(C)c2)c2nc3ccccc3c(C(=O)O)c2C1	7	5	6	-2	0.9	0.9
CCn1c(NCc2cc(OC)ccc2OC)nc2ccccc21	7	58*	78*	-6	0.4	0.2
CN(c1ccc(OCC(=O)NC2CCCC2)cc1)S(=O)(=O)c1cccs1	5	72*	13	19	0.3	0.9
CCOc1ncccc1C(=O)OCC(=O)Nc1c(C)cc(C)cc1C	-7	44	60*	4	0.6	0.4
CCOC(=O)CSC1=C(C#N)C(c2ccccc2OC)CC(=O)N1 (configuration not stated)	-9	15	64*	3	0.8	0.4
NC(=O)C1CCN(C(=O)C2c3ccccc3C(=O)N3CCc4ccccc4C23)CC1 (configuration not stated)	-4	18	-4	14	0.8	1
COc1cccc2c1OC1(C)CC2NC(=O)N1c1cccc(C(=O)Nc2ccc3c(c2)OCCO3)c1 (configuration not stated)	5	72*	29	2	0.3	0.7
Cc1ccc2c(c1)CC1(CN2C)C(=O)OC(C)(C)OC1=O	-3	-21	9	4	1.2	0.9
Cc1cc(C)nc(NC(=NCc2ccc3c(c2)OCO3)NC(=O)Nc2ccccc2)n1	19	0	-13	13	1	1.1
OC(COc1ccc2ccccc2c1)Cn1ccnc1 (configuration not stated)	9	98*	100*	10	0	0
C=CCn1c(N)c(C(=O)N2CCOCC2)sc1=S	8	70*	46	-4	0.3	0.5
CCn1c(SCC(=O)OC)nnc1C1CCCCC1	18	0	2	6	1	1
O=C(NCCSc1ccc(Cl)cc1)c1ccco1	-1	51*	84*	-4	0.5	0.2
Cc1c(C(=O)N2CCN(Cc3ccccc3)CC2)sc2ncnc(N3CCOCC3)c12	5	32	55*	-2	0.7	0.5
Cc1noc(C)c1CSc1nc2ccccc2n1C	-10	62*	89*	-4	0.4	0.1
COc1ccc(-c2cccc(C(=O)NCC(=O)O)c2)cc1	7	23	5	-7	0.8	1
O=C(NCCc1c[nH]c2ccccc12)C1Cc2ccccc2CN1C(=O)c1ccco1 (configuration not stated)	7	63*	95*	2	0.4	0
O=C(O)C1CC=CCC1C(=O)Nc1ccc(S(=O)(=O)N2CCCc3ccccc32)cc1 (configuration not stated)	5	63*	-8	2	0.4	1.1
CCCC(=O)N1CCN(c2nc(CC(C)C)c3c(c2C#N)CCC3)CC1	12	89*	89*	17	0.1	0.1
O=C(CSc1nnc(-c2ccccc2)o1)Oc1ccc(Br)cc1	-1	1	-2	-4	1	1
O=C(C1COc2ccccc2O1)N1CCc2ccccc21 (configuration not stated)	3	34	92*	4	0.7	0.1
O=C(Nc1ccccc1)c1ccncc1	1	-12	16	-5	1.1	0.8
